FAS-TE inh = FAS thioesterase domain inhibitors, primary screen, biochemical, fluorescence intensity, uHTS. Fatty acid synthase (Homo sapiens), P49327. inhibition, % at 15 µM. recombinant FAS-TE, OMFH fluorogenic substrate, fluorescence endpoint. hit rate 0.67% among 360,000;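 active = compounds whose normalised, plate-corrected inhibition of enzyme fluorescence in the single-dose primary screen is 50% or more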;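 also: 0% = DMSO with enzyme and 100% = substrate without enzyme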
ADAM17 inh = ADAM17 inhibitors, primary screen, biochemical, QFRET. inhibition, % at 6.95 µM. AID 720648, 2013. recombinant ADAM17, EDANS/DABCYL FRET peptide cleavage. Disintegrin and metalloproteinase domain-containing protein 17 (Homo sapiens), P78536. hit rate 0.83% among 370,000;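 active = inhibition above the mean of compounds lying between control limits plus 3 SD, set per campaign, cut at about 8.5% in these data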;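 also: 0% = DMSO-only wells as the low control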
Target sequence (P78536 215-824 limits assumed): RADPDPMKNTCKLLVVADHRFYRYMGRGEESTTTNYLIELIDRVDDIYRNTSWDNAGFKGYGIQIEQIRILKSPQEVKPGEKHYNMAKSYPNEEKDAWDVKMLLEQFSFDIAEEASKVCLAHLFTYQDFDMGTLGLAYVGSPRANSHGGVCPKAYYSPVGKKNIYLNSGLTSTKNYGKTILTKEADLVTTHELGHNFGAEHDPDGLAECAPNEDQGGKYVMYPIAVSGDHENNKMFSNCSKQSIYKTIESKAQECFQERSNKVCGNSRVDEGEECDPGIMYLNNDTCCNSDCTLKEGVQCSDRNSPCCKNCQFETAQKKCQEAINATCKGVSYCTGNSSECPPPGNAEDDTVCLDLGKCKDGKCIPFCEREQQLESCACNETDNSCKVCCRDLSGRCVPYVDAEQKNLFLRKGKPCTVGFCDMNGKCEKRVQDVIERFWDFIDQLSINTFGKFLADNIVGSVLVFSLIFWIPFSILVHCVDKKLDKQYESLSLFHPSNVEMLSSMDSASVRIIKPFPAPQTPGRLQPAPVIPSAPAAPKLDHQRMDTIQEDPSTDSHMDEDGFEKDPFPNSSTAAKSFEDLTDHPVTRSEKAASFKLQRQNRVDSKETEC
HGIII-sPLA2 inh = human group III sPLA2 inhibitors, primary screen, biochemical, QFRET, BODIPY PC-A2 liposome substrate | AID 743126, 2013 | Group 3 secretory phospholipase A2 (Homo sapiens), Q9NZ20 | inhibition, % at 12.2 µM | QFRET BODIPY PC-A2 liposome hydrolysis, fluorescence | hit rate 0.56% among 370,000;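 active = inhibition above mean plus 3 SD of compounds lying within the high and low control bounds, cut at about 19% in these data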;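 also: 0% = median of test compound wells and 100% = no enzyme DMSO wells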
NR3A LBD binder = binders of NR3A ligand-binding domain, primary screen, biophysical, differential scanning fluorimetry, uHTS; Glutamate receptor ionotropic, NMDA 3A (GRIN3A) ligand-binding domain; NR3A LBD differential scanning fluorimetry, Tm shift; 0% = protein alone, 100% = glycine-bound protein; Tm shift relative to glycine control, % at 25 µM; hit rate 2.5% among 340,000;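 active = melting temperature shift of at least 10% of the positive control shift, at one fixed dose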
ADAM10 inh = human ADAM10 inhibitors, primary screen, biochemical, QFRET, HTS; Disintegrin and metalloproteinase domain-containing protein 10 (Homo sapiens), O14672; hit rate 0.62% among 370,000; AID 720582, 2013; recombinant ADAM10, EDANS/DABCYL FRET peptide cleavage, 3 h; inhibition, % at 7 µM;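 active = inhibition above a per-campaign cutoff equal to the mean of compounds falling between control-based bounds plus 3 SD, cut at about 20% in these data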;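 also: 0% = DMSO wells while the 100% control is not disclosed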
An asterisk follows results filed as active; x = no result shown. Shown are actives, neighbours in structure and some others; about 4.3% of the full set was active somewhere.

SMILES | FAS-TE inh | ADAM17 inh | HGIII-sPLA2 inh | NR3A LBD binder | ADAM10 inh
CCCCNC(=O)O[C@H]1CC[C@@]23CCCN2C(=O)CCC[C@H]3[C@H]1C | x | -4 | -2 | x | -2
CC(C)C(=O)Nc1cccc(C(=O)Nc2ccc(S(=O)(=O)N3CCOCC3)cc2)c1 | -5 | -3 | -5 | 1 | -4
Cc1c[nH]c2cccc(-c3cccc4ccccc34)c12 | x | -9 | -17 | x | -20
CCOC(=O)c1c(NC(=O)CSc2nnnn2-c2ccccc2)sc2c1CCC(C)C2 (configuration not stated) | 15 | -8 | 6 | 17* | 1
CCN(C[C@H]1N[C@@](Cc2ccccc2)(C(=O)OC)[C@H]2C(=O)N(C)C(=O)[C@@H]12)S(=O)(=O)c1ccccc1 | 3 | 3 | 1 | 1 | 6
COC(=O)[C@H](CC(C)C)N(CCCc1cn(Cc2ccc(C)cc2)nn1)S(=O)(=O)c1ccc(F)cc1Br | x | 6 | -20 | x | 16
CN(C)CCNC(=O)C(=O)c1c(-c2ccccc2)cc2ccccn12 | -5 | -4 | 2 | 242* | -4
Cc1onc(-c2ccccc2)c1C(=O)NC(=S)Nc1sc2c(c1C#N)CCCC2 | 45 | -3 | -2 | 11* | -11
O=C(CN1CCN(Cc2ccccc2Cl)CC1)N=Nc1c(O)[nH]c2ccccc12 | -6 | 2 | -5 | -1 | 10
CCCCCCc1cc2cc(-c3nnc(-c4ccccc4O)o3)c(=O)oc2cc1O | 0 | -9 | 3 | 29* | -16
CCn1c(O)c(/C=C/C=C/C=Nc2ccccc2)sc1=S | -3 | -4 | -2 | -1 | -3
COc1ccccc1C(=O)Nc1nnc(SCC(=O)Nc2ccc3c(c2)oc2ccccc23)s1 | 7 | 1 | -1 | -4 | 7
CN(CCO)c1cccc2c1S(=O)(=O)N(Cc1cn(Cc3ccc(Cl)cc3)nn1)Cc1ccccc1O2 | x | -3 | -6 | x | -4
COc1ccc(C(=O)NC(=S)Nc2cccc3ncccc23)cc1[N+](=O)[O-] | 0 | -3 | 7 | -1 | 0
CCOC(=O)CC[C@H]1CC[C@]2(CCCN(Cc3ccccc3)C2)O1 | x | -5 | 7 | x | -10
Cc1nc2ccc(NC(=O)c3ccc(F)cc3Cl)cc2c(=O)[nH]1 | x | -11 | 6 | x | -48
O=C(N/N=C/c1ccc(Br)s1)c1ccncc1 | -4 | 3 | -3 | -48 | 1
O=C(COc1ccccc1[N+](=O)[O-])Nc1ccc(NC(=O)c2cc3ccccc3o2)cc1 | 4 | -1 | -1 | 12* | 5
Cc1ccccc1NC(=O)CSc1nc(O)cc(=O)n1C | -7 | 3 | 5 | 12* | -4
CC(=O)c1cccc(NC(=O)Nc2ccccc2)c1 | -1 | -1 | -9 | -11 | 2
Cc1cccc(S(=O)(=O)c2c(N)n(/N=C/c3cccnc3)c3nc4ccccc4nc23)c1 | -4 | -1 | -6 | 45* | -5
Cc1ccc(C)c(OCCC(=O)OCC(=O)NC(=O)NC2CCCCC2)c1 | 18 | 1 | -8 | -24 | 10
COc1ccc(C(=O)Nc2ccc(OCc3ccccc3)cc2)cc1[N+](=O)[O-] | 3 | -1 | -6 | 34* | 7
O=C(CCCN1C(=O)/C(=C/c2cccs2)SC1=S)Nc1cccnc1 | -3 | -4 | -2 | -6 | -1
Cc1cc(C)cc(NC(=O)Nc2ccc(-n3ccc(C(F)(F)F)n3)cc2)c1 | 10 | 1 | -4 | 17* | 0
SMILES | FAS-TE inh | ADAM17 inh | HGIII-sPLA2 inh | NR3A LBD binder | ADAM10 inh
COC(=O)[C@]1(C)N[C@H](CN(C)C(=O)Nc2ccc(F)cc2)[C@@H]2C(=O)N(C)C(=O)[C@@H]21 | -10 | -3 | 11 | 1 | -7
O=c1c2c(ncn2C2CCCC2)n(Cc2ccccc2)c(=O)n1CCOc1ccccc1 | 15 | 6 | -3 | 15* | 9
Cc1ccc(S(=O)(=O)N(C)C)cc1-n1c(SCC(=O)N(C)C)nc2ccccc2c1=O | -3 | -2 | 4 | -1 | -4
Cc1ccc(Nc2nc(-c3cccs3)cs2)nc1 | 19 | -2 | -2 | 24* | -15
S=C(NCCc1ccccc1)Nc1ccc(Nc2ccccc2)cc1 | 20 | 2 | -6 | 23* | 8
O=C(Nc1ccc(O)cc1)c1cccc(Oc2ccc([N+](=O)[O-])cc2)c1 | 9 | 4 | -10 | 32* | 8
COc1ccccc1C(=O)Nc1ccc2nc(SCC(=O)N(C)C)sc2c1 | -6 | 0 | -2 | 2 | 0
NC(=O)c1sc2cc(C(F)(F)F)cnc2c1-c1cccs1 | -1 | -4 | -1 | 21* | -4
COc1ccc(/C=N/NS(=O)(=O)c2ccccc2)cc1OC(=O)c1ccc(C)cc1 | 19 | 4 | -58 | 19* | 5
O=C(O)c1cccc(S(=O)(=O)NCC(=O)N2CCN(c3ccccn3)CC2)c1 | x | -1 | 1 | x | -2
O=C(CSc1nc2ccc(NC(=O)CSc3nnnn3Cc3ccccc3)cc2s1)Nc1ccccc1 | 1 | -2 | -4 | 17* | 2
Cc1ccc(C(=O)Nc2cccc(NC(=O)c3ccc(C)c([N+](=O)[O-])c3)n2)cc1[N+](=O)[O-] | 32 | -7 | 16 | 14* | -5
COc1ccc(NC(=O)N(C)[C@H]2C[C@H]3c4[nH]c5c(-c6ccccc6)cccc5c4CCN3C(=O)[C@H]2[C@H](C)O)cc1 | x | -65 | -32 | x | -264
O=C(/C=C/c1ccc(Cl)cc1)Nc1ccc(N2CCOCC2)cc1 | 0 | 3 | 2 | -13 | 2
CN(Cc1ccccc1)S(=O)(=O)c1cccc(C(=O)OCc2cccc([N+](=O)[O-])c2)c1 | x | 2 | 1 | x | 1
COc1cccc(C(=O)Nc2cc(C(=O)NCc3ccc(C)cc3)ccc2N2CCC3(CC2)CC(c2ccccc2)=NO3)c1 | 43 | 1 | 1 | -4 | -3
O=C1c2[nH]nc(-c3ccccc3O)c2C(c2ccc(F)cc2)N1Cc1ccco1 (configuration not stated) | -71 | 7 | -22 | -10 | 10
CCn1c(=S)sc2c(=O)n(CC(=O)Nc3cccc(Cl)c3)c(C)nc21 | 33 | 4 | -6 | 33* | 12
CC(=O)Nc1ccc(S(=O)(=O)N2CC3(C)CC2CC(C)(C)C3)cc1 (configuration not stated) | 0 | -4 | 1 | -2 | -5
C=CCC[C@@H](Cc1ccc(F)cc1)C(=O)OCCNC(=O)[C@@H](CC=C)CC(=O)N[C@@H](CO)Cc1ccccc1 | 1 | -4 | -7 | 23* | -7
C[C@H]1[C@@H](OC(=O)NCc2cccc(C(F)(F)F)c2)CC[C@@]23CCCN2C(=O)CCC[C@@H]13 | x | -2 | 0 | x | 4

Screening data deposited in PubChem by several laboratories.
